Test results published in PubChem BioAssay AID1159580 (chemical genetic matrix, 2015).
The campaign covered roughly 5,500 compounds. About 2,000 (36%) were called active. Not shown: some 18% with an inconclusive outcome. No stated cut-off is given here; in the data, active means normalized growth mostly below about 0.91 (no sharp cut-off); inconclusive means no clear call, values can overlap the other calls; inactive means mostly above about 0.92. This is one part of the list.

Experiment: chemical genetic growth profiling, strain panel (AID 1159580);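 further: tested at 20 µM; growth read once vehicle control cultures reached saturation at 30 °C; 1 = growth at the plate median or of vehicle wells; lower values mean less growth of the strain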
Details: S. cerevisiae deletion strains, growth OD
[1] = locus YAL013W, strain DEP1, active compounds read low
[2] = locus YBR229C, strain ROT2, active compounds read low
[3] = locus YDL101C, strain DUN1, active compounds read low
[4] = locus YGR078C, strain PAC10, active compounds read low
[5] = locus YJL187C, strain SWE1, active compounds read low
[6] = locus YJR043C, strain POL32, active compounds read low
[7] = locus YJR075W, strain HOC1, active compounds read low
[8] = locus YKL190W, strain CNB1, active compounds read low
[9] = locus YLR039C, strain RIC1, active compounds read low
[10] = locus YLR262C, strain YPT6, active compounds read low
[11] = locus YMR263W, strain SAP30, active compounds read low
[12] = locus YNL153C, strain GIM3, active compounds read low
[13] = locus YNL322C, strain KRE1, active compounds read low
[14] = locus YPL055C, strain LGE1, active compounds read low
[15] = locus YPL241C, strain CIN2, active compounds read low

Measured: normalized growth

CC1(C)C(O)CC(=O)C2(C)C1CC(O)C1(C)C2CCC2(C)C(c3ccoc3)OC(=O)C3OC321 (stereo unspecified)
inactive: [1] 1 | locus YAL021C, strain ccr4, active compounds read low 0.99 | locus YAL026C, strain drs2, active compounds read low 1.02 | locus YAL030W, strain snc1, active compounds read low 1 | locus YBL061C, strain skt5, active compounds read low 1 | locus YBR009C, strain hhf1, active compounds read low 0.999 | locus YBR021W, strain FUR4, active compounds read low 0.931 | locus YBR023C, strain chs3, active compounds read low 0.99 | locus YBR171W, strain sec66, active compounds read low 0.995 | [2] 1 | locus YBR231C, strain swc5, active compounds read low 0.999 | locus YBR279W, strain paf1, active compounds read low 0.997 | locus YCL011C, strain gbp2, active compounds read low 1 | locus YCL016C, strain dcc1, active compounds read low 1.01 | locus YCL029C, strain bik1, active compounds read low 1 | locus YCL061C, strain MRC1, active compounds read low 0.993 | locus YCL069W, strain vba3, active compounds read low 1.03 | locus YCR088W, strain abp1, active compounds read low 0.989 | locus YDL005C, strain med2, active compounds read low 0.99 | locus YDL035C, strain GPR1, active compounds read low 0.989 | locus YDL040C, strain nat1, active compounds read low 0.997 | locus YDL074C, strain BRE1, active compounds read low 0.976 | [3] 1.01 | locus YDL185W, strain tfp1, active compounds read low 1.02 | locus YDL192W, strain arf1, active compounds read low 0.988 | locus YDR001C, strain nth1, active compounds read low 0.999 | locus YDR069C, strain doa4, active compounds read low 1 | locus YDR101C, strain arx1, active compounds read low 1 | locus YDR137W, strain rgp1, active compounds read low 0.997 | locus YDR159W, strain sac3, active compounds read low 0.973 | locus YDR162C, strain NBP2, active compounds read low 1 | locus YDR195W, strain ref2 0.939 | locus YDR297W, strain sur2, active compounds read low 0.985 | locus YDR318W, strain mcm21, active compounds read low 1 | locus YDR334W, strain swr1, active compounds read low 0.998 | locus YDR335W, strain msn5, active compounds read low 1 | locus YDR388W, active compounds read low 1.01 | locus YDR392W, strain spt3, active compounds read low 0.989 | locus YDR502C, strain sam2, active compounds read low 1.02 | locus YEL003W, strain gim4, active compounds read low 0.997 | locus YEL037C, strain rad23, active compounds read low 1.02 | locus YEL061C, strain CIN8 (second series), active compounds read low 0.995 | locus YER015W, strain faa2, active compounds read low 1 | locus YER016W, strain bim1, active compounds read low 1 | locus YER110C, active compounds read low 1.01 | locus YER111C, strain swi4, active compounds read low 0.99 | locus YER155C, strain BEM2 (second series), active compounds read low 0.998 | locus YER155C, strain BEM2, active compounds read low 1 | locus YER167W, strain BCK2, active compounds read low 0.998 | locus YFR010W, strain ubp6, active compounds read low 1.01 | locus YGL078C, strain dbp3, active compounds read low 1.03 | locus YGL086W, strain mad1, active compounds read low 1 | locus YGL167C, strain pmr1, active compounds read low 1.01 | locus YGL173C, strain kem1, active compounds read low 0.994 | locus YGL227W, strain vid30, active compounds read low 0.986 | locus YGL240W, strain doc1, active compounds read low 0.973 | locus YGL248W, strain PDE1, active compounds read low 1 | locus YGL253W, strain hxk2, active compounds read low 1 | [4] 1.01 | locus YGR135W, strain pre9, active compounds read low 1.03 | locus YGR229C, strain SMI1, active compounds read low 1.12 | locus YGR252W, strain gcn5, active compounds read low 0.986 | locus YHR013C, strain ard1, active compounds read low 0.996 | locus YHR027C, strain rpn1, active compounds read low 0.987 | locus YHR079C, strain IRE1 (second series), active compounds read low 1.01 | locus YHR094C, strain hxt1, active compounds read low 1.01 | locus YHR129C, strain ARP1, active compounds read low 0.999 | locus YHR142W, strain chs7, active compounds read low 1.02 | locus YHR200W, strain rpn10, active compounds read low 1 | locus YIL066C, strain RNR3, active compounds read low 0.995 | locus YIL073C, strain SPO22, active compounds read low 1.05 | locus YIL125W, strain kgd1, active compounds read low 1 | locus YIR030C, strain dcg1, active compounds read low 1.01 | locus YJL092W, strain hpr5, active compounds read low 1.01 | locus YJL095W, strain BCK1 (second series), active compounds read low 1.02 | locus YJL095W, strain BCK1, active compounds read low 1.01 | locus YJL115W, strain asf1, active compounds read low 0.993 | locus YJL129C, strain trk1, active compounds read low 0.978 | locus YJL134W, strain LCB3, active compounds read low 1.01 | locus YJL154C, strain vps35, active compounds read low 1 | locus YJL164C, strain tpk1, active compounds read low 1.02 | locus YJL166W, strain qcr8, active compounds read low 0.994 | locus YJL168C, strain set2, active compounds read low 1.01 | locus YJL187C, strain SWE1 (second series), active compounds read low 1.02 | [5] 0.996 | [6] 0.987 | [7] 0.997 | locus YKL009W, strain mrt4, active compounds read low 0.977 | locus YKL068W, active compounds read low 1.01 | locus YKL085W, strain MDH1 (second series), active compounds read low 1 | locus YKL085W, strain MDH1, active compounds read low 1 | locus YKL160W, strain elf1, active compounds read low 1.01 | [8] 1 | locus YKR001C, strain vps1, active compounds read low 0.993 | locus YKR026C, strain gcn3, active compounds read low 0.992 | locus YKR091W, strain srl3, active compounds read low 1 | locus YLL001W, strain dnm1, active compounds read low 1.01 | locus YLL026W, active compounds read low 0.997 | locus YLL041C, strain sdh2, active compounds read low 0.997 | locus YLR027C, strain aat2, active compounds read low 0.984 | [9] 0.95 | locus YLR058C, strain SHM2, active compounds read low 1.01 | locus YLR102C, strain apc9, active compounds read low 1.02 | locus YLR221C, strain rsa3, active compounds read low 0.991 | locus YLR258W, strain gsy2, active compounds read low 1.01 | locus YLR262C, strain YPT6 (second series), active compounds read low 0.998 | [10] 1 | locus YLR268W, strain sec22, active compounds read low 1.01 | locus YLR320W, strain mms22, active compounds read low 1 | locus YLR342W, strain FKS1, active compounds read low 0.984 | locus YLR357W, strain rsc2, active compounds read low 0.99 | locus YLR370C, strain arc18, active compounds read low 1.01 | locus YLR371W, strain rom2, active compounds read low 0.984 | locus YLR384C, strain iki3, active compounds read low 0.999 | locus YLR418C, strain cdc73, active compounds read low 1 | locus YML016C, strain PPZ1, active compounds read low 0.999 | locus YML032C, strain rad52, active compounds read low 1 | locus YML120C, strain ndi1, active compounds read low 1.01 | locus YML124C, strain tub3, active compounds read low 1.01 | locus YMR058W, strain fet3, active compounds read low 1.01 | locus YMR078C, strain ctf18, active compounds read low 1.01 | locus YMR125W, strain sto1, active compounds read low 0.992 | locus YMR129W, active compounds read low 1.01 | locus YMR205C, strain PFK2, active compounds read low 0.982 | locus YMR223W, strain ubp8, active compounds read low 1.01 | locus YMR231W, strain pep5, active compounds read low 1 | [11] 1.02 | locus YMR307W, strain GAS1, active compounds read low 0.975 | locus YNL067W, strain RPL9B, active compounds read low 1.04 | locus YNL071W, strain lat1, active compounds read low 0.996 | locus YNL128W, strain TEP1, active compounds read low 1.02 | [12] 1.03 | locus YNL209W, strain ssb2, active compounds read low 0.995 | locus YNL233W, strain BNI4, active compounds read low 1 | locus YNL248C, strain rpa49, active compounds read low 0.99 | locus YNL250W, strain rad50, active compounds read low 1.02 | locus YNL271C, strain bni1, active compounds read low 1.01 | locus YNL298W, strain CLA4, active compounds read low 1.02 | locus YNL307C, strain MCK1, active compounds read low 1.01 | locus YNL322C, strain KRE1 (second series), active compounds read low 0.998 | [13] 1.01 | locus YNR049C, strain mso1, active compounds read low 0.997 | locus YNR052C, strain pop2, active compounds read low 1.02 | locus YOL012C, strain htz1 0.761 | locus YOL147C, strain pex11, active compounds read low 1.01 | locus YOR001W, strain rrp6, active compounds read low 0.984 | locus YOR061W, strain CKA2, active compounds read low 1.01 | locus YOR069W, strain VPS5, active compounds read low 1.01 | locus YOR070C, strain gyp1, active compounds read low 0.993 | locus YOR080W, strain dia2, active compounds read low 0.997 | locus YOR083W, strain WHI5, active compounds read low 1.01 | locus YOR106W, strain vam3, active compounds read low 1.02 | locus YOR136W, strain idh2, active compounds read low 1.01 | locus YOR144C, strain elg1, active compounds read low 1.01 | locus YOR184W, strain ser1, active compounds read low 1.01 | locus YOR265W, strain rbl2, active compounds read low 1.01 | locus YOR270C, strain vph1, active compounds read low 1.03 | locus YOR290C, strain snf2, active compounds read low 1.02 | locus YOR316C, strain cot1, active compounds read low 1.01 | locus YPL051W, strain arl3, active compounds read low 1.01 | [14] 0.989 | locus YPL078C, strain atp4, active compounds read low 1.01 | locus YPL106C, strain sse1, active compounds read low 0.988 | locus YPL240C, strain hsp82, active compounds read low 1.01 | [15] 1.01 | locus YPR119W, strain clb2, active compounds read low 1 | locus YPR141C, strain kar3, active compounds read low 1.01 | locus YPR163C, strain tif3, active compounds read low 1.01 | locus YPR167C, strain met16, active compounds read low 1.01 | strain wtn01, active compounds read low 0.997

CN1c2ccccc2C(=O)/C(=N/Nc2ccccc2F)S1(=O)=O
inactive: [1] 1 | [2] 1.02 | [3] 1.02 | locus YDR150W, strain NUM1, active compounds read low 1.04 | locus YEL061C, strain CIN8, active compounds read low 1.01 | [4] 1.02 | locus YHR030C, strain SLT2, active compounds read low 0.991 | locus YHR087W, strain rtc3, active compounds read low 1.01 | [5] 0.997 | [6] 1.01 | [7] 1.02 | [8] 1 | [9] 0.999 | locus YLR058C, strain SHM2 (second series), active compounds read low 1.02 | locus YLR085C, strain ARP6, active compounds read low 0.965 | [10] 1.01 | locus YML094W, strain GIM5, active compounds read low 0.995 | locus YMR219W, strain ESC1, active compounds read low 1.01 | [11] 1.01 | [12] 1.02 | locus YNL298W, strain CLA4 (second series), active compounds read low 0.995 | [13] 1.01 | locus YNR030W, strain Alg12, active compounds read low 0.997 | [14] 1.03 | [15] 0.993 | locus YPR135W, strain CTF4, active compounds read low 1.06
